One compound from PubChem BioAssay (NCATS) can be followed below.

Each structure is given as a SMILES string. “And” between values parts separate entries of the source, which are not always exact repeats. Equal values may be shown once. Records with an inconclusive call do not appear. The source made the active and inactive calls. Unless noted, the call rests on the fitted dose curve; in most records, active means well fitted curve in the direction sought with a large enough effect; inconclusive means small, poorly fitted or top-dose-only effect, or another doubt; inactive means no such curve, though single readings can be large; an effect the other way counts as inactive or inconclusive.

Experiment [1] can be described thus: qHTS assay for small molecule antagonists of retinoid X receptor alpha signaling (AID 588546; active means well fitted inhibition curve with a large enough effect in the signal ratio, with a control signal flat, not every such curve was filed as active; the % refers to the signal ratio;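 further: cells stimulated with 9-cis-retinoic acid as agonist; on the % scale 0 is the no-effect control and ±100 the full control effect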). The note with it: HEK293T RXRa-UAS-bla, beta-lactamase ratio, antagonist mode; measured here: W530 green channel, cytotoxicity proxy. The method, boiled down: (§1)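 Beta-lactamase reporter inhibition, read as CCF4 fluorescence ratio (ex 405, em 460/530 nm) after 2 h at RT. HEK293T UAS-bla cells, 2500/well, were stimulated with 9-cis-RA at 500 or 100 nM final alongside test compound for 18 h at 37 C.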

For experiment [2], the target named is Retinoic acid receptor RXR-alpha (Homo sapiens) (UniProt P19793). Described as above. The note with it: HEK293T RXRa-UAS-bla, beta-lactamase ratio, antagonist mode. Put shortly:
as §1

Experiment [3] has as its target Thyroid hormone receptor beta (Homo sapiens) (UniProt P10828). In words: qHTS assay for small molecule antagonists of thyroid hormone receptor beta signaling (AID 588547; active means well fitted inhibition curve with a large enough effect in the signal ratio, with a control signal flat, not every such curve was filed as active; the % refers to the signal ratio;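 further: cells stimulated with 0.4 nM T3 agonist during compound exposure; on the % scale 0 is the no-effect control and ±100 the full control effect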). The note with it: TR-UAS-bla HEK293, beta-lactamase ratio, antagonist mode, 18 h. The method, boiled down:
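Inhibition of T3-driven (0.4nM final) beta-lactamase reporter activity was measured over 0.59 nM to 92 uM compound after 18 h at 37 C. The cells were GripTite HEK293 TR-UAS-bla in charcoal/dextran-stripped serum, with CCF4 ratio read-out and IC50 from Hill fits.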

The target in experiment [4] is Voltage-gated inwardly rectifying potassium channel KCNH2 (Homo sapiens) (UniProt Q12809). In words: qHTS Assay for Small Molecule Inhibitors of the Human hERG Channel Activity (AID 588834).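 Further: top concentration of the series differs between compounds; on the % scale 0 is the no-effect control and ±100 the full control effect; lower thallium flux fluorescence means stronger hERG block; nearly all actives have a fitted effect of over 50% in size.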 Put shortly:
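In hERG-transduced U2OS cells, dye-loaded for 1 hr at room temperature in dark, test compounds incubated 10 min at 37 °C before thallium stimulation. AC50 values derived by Hill modelling of concentration-response.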
On the technique in general: qHTS replaces the single test concentration by a dilution series.

Experiment [5] addresses Luciferin 4-monooxygenase (Photinus pyralis) (UniProt P08659). In words: Biochemical firefly luciferase enzyme assay for NPC (AID 624030).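 Further: purified P. pyralis luciferase at 10 nM with luciferin and ATP substrate; 0% = DMSO and -100% = full luciferase inhibition by PTC124 control; nearly all actives have a fitted effect of over 70% in size.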 Put shortly: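 Direct inhibition of firefly luciferase enzyme (10 nM final, 50 mM Tris Acetate) assessed by luminescence within 5 minutes. Percent activity scaled between DMSO and PTC124 positive control, with concentration-effect curves classified by fit quality and response.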

Experiment [6] can be described thus: qHTS assay for small molecule agonists of the antioxidant response element (ARE) signaling pathway (AID 651741; active means well fitted activation curve with a large enough effect in the signal ratio; the % refers to the signal ratio; further: % of control where 0% means no effect). Put shortly: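 Agonist activity is measured as ARE-driven beta-lactamase expression in a stable HepG2 reporter line, using 16 h compound treatment at 37 C and a FRET substrate fluorescence readout after 2 h.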
A short description of experiment [7]: qHTS assay for small molecule activators of the p53 signaling pathway (AID 651743; active means well fitted activation curve with a large enough effect in the signal ratio, not every such curve was filed as active; the % refers to the signal ratio; further: % of control where 0% means no effect). The note with it: HCT-116 p53RE-bla, beta-lactamase FRET ratio, 16 h; activation: stronger effect = higher value. Put shortly:
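A beta-lactamase reporter under p53 response element control, stably carried by HCT-116 cells, reported pathway activation. Test compounds were applied for 16 hours at 37 C, and fluorescence was measured 2 hours after adding the B/G FRET substrate.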

A short description of experiment [8]: qHTS assay for small molecule disruptors of the mitochondrial membrane potential - 1 hr assay (AID 651754; calls by dose curve; further: on the % scale 0 is the no-effect control and ±100 the full control effect; nearly all actives have a fitted effect of over 35% in size). Put shortly:
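Read-out: dye fluorescence at 490 nm ex/535 nm em (monomers) and 540 nm ex/590 nm em (aggregates) in HepG2 cells. Compound exposure 1 hr at 37C, followed by 30 min dye loading.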

Experiment [9] is described as follows: qHTS assay for small molecule disruptors of the mitochondrial membrane potential - 5 hr assay (AID 651755; calls by dose curve; further: on the % scale 0 is the no-effect control and ±100 the full control effect; nearly all actives have a fitted effect of over 40% in size). Put shortly: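 Membrane-potential dye readout: red aggregate (540 ex/590 em) versus green monomer (490 ex/535 em) fluorescence after 30 min dye loading, following 5 hr compound exposure at 37C of overnight-plated HepG2 cells.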
The target in experiment [10] is Tumor necrosis factor (Homo sapiens) (UniProt P01375). Nature of the experiment: qHTS assay to identify small molecules that stimulate Tumor Necrosis Factor-alpha (TNF-alpha) secretion (AID 651757; active means well fitted curve in the direction sought with a large enough effect in the signal ratio; the % refers to the signal ratio; further: 0% is about no effect). The method, boiled down:
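THP-1 cells, 3000/well; compound 17 hrs, 37 C; add cryptate/XL665 anti-TNF-alpha antibody pair; 3 hr RT; TR-FRET (HTRF) read of secreted TNF-alpha. Quantitative HTS format.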

Experiment [11] addresses Peroxisome proliferator-activated receptor alpha (Homo sapiens) (UniProt Q07869). Nature of the experiment: qHTS assay for small molecule agonists of the peroxisome proliferator-activated receptor alpha (PPARalpha) signaling pathway (AID 651778). Further: % of control where 0% means no effect. The settings on record: PathHunter PPARalpha complementation, chemiluminescence, 6 h; stronger effect = higher value. The method, boiled down:
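Chemiluminescence from complemented enzyme reported PPARalpha activation in cells after 6 hr of compound treatment at 37 C. The detection reagent was incubated for 60 min at room temperature, and compounds were scored as agonists.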

In experiment [12] the target is Nuclear receptor ROR-gamma (Homo sapiens) (UniProt P51449). In words: qHTS assay for small molecule antagonists of the retinoid-related orphan receptor gamma (ROR-gamma) signaling pathway (AID 651802).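 Further: CHO cells with doxycycline-induced ROR-gamma expression; luciferase reporter luminescence driven by ROR response element; on the % scale 0 is the no-effect control and ±100 the full control effect; nearly all actives have a fitted effect of over 60% in size.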 The method, boiled down: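 Luciferase read-out: ONE-Glo luminescence after 30 min at room temperature, following 16hr doxycycline induction at 37C, 5% CO2 of CHO cells with TET-inducible ROR and RORE-LUC reporter; decreased luminescence = reduced reporter activity.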
Chain of Nuclear receptor ROR-gamma (Homo sapiens) (P51449 whole entry, looked up): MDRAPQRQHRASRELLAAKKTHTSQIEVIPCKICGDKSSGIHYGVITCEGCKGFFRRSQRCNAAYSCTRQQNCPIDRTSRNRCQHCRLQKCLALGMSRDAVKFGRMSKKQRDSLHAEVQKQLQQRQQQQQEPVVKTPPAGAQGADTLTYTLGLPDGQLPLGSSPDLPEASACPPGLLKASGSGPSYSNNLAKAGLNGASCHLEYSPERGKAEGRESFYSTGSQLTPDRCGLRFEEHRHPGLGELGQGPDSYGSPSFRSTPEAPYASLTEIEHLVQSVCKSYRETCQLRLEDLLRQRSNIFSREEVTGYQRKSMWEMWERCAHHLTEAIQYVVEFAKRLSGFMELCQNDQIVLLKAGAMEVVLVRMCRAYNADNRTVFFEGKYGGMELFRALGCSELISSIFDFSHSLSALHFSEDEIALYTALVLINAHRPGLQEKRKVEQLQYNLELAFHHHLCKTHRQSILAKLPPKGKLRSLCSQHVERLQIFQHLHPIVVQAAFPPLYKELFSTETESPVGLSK

Experiment [13] in a line: qHTS assay for small molecule agonists of the antioxidant response element (ARE) signaling pathway measured by Nrf2-dependant transcriptional activity (AID 720636; active means well fitted curve in the direction sought with a large enough effect in the repeat runs; an effect the other way counts as inactive or inconclusive;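 further: HepG2 cells with an ARE-driven luciferase reporter; % of control where 0% means no effect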). Put shortly:
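Nrf2-dependent transcription is measured in ARE-luc HepG2 cells: compound is applied for 16 hr at 37 C after a 6 hr attachment period, and luciferase activity is quantified by luminescence using ONE-Glo.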

Experiment [14] in a line: qHTS assay for small molecule antagonists of the retinoid-related orphan receptor gamma (ROR-gamma) signaling pathway - cell viability counter screen (AID 720652; active means well fitted curve in the direction sought with a large enough effect in the repeat runs; an effect the other way counts as inactive or inconclusive;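 further: CHO reporter cells with doxycycline-induced ROR-gamma expression; compound exposure lasted 16 hr before ATP read; on the % scale 0 is the no-effect control and ±100 the full control effect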). The method, boiled down:
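CHO RORE-LUC/TET-ROR line, 1,000 cells/well, 37 C 5% CO2 5 hr; cpd or DMSO + doxycycline induction, 16 hr. CellTiter-Glo, 30 min RT, luminescence = ATP content.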

The nature of experiment [15]: qHTS assay for small molecule agonists of the antioxidant response element (ARE) signaling pathway measured by Nrf2-dependant transcriptional activity - cell viability counter screen (AID 720653; active means well fitted curve in the direction sought with a large enough effect in the repeat runs; an effect the other way counts as inactive or inconclusive; further: on the % scale 0 is the no-effect control and ±100 the full control effect). The note with it: ARE-bla HepG2 viability, CellTiter-Glo ATP luminescence, 16 h; max response: stronger effect = lower value. Put shortly: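 Cytotoxicity counter screen: intracellular ATP quantified by CellTiter-Glo luminescence in the same ARE-bla HepG2 plates, after 16 h compound exposure and a 2 h beta-lactamase substrate step.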

The nature of experiment [16]: qHTS Assay for Identifying Gametocytocidal Compounds (AID 743244).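 Further: on the % scale 0 is the no-effect control and ±100 the full control effect; actives lower the fluorescent signal which means gametocytes are killed.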 The note with it: P. falciparum 3D7 stage III-V gametocytes, alamarBlue, 72 h; max response: stronger effect = lower value. The method, boiled down: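 P. falciparum 3D7 stage III–V gametocytes (20,000 cells/well) were exposed to compounds for 72 h at 37 °C, 5% CO2. AlamarBlue was then added for 24 h; decreased resorufin fluorescence (Ex 525/Em 598 nm) indicated loss of viability.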

The nature of experiment [17]: qHTS assay for cell viability of HEK293 cells (AID 743288). Further: on the % scale 0 is the no-effect control and ±100 the full control effect; nearly all actives have a fitted effect of over 50% in size. The note with it: ATP luminescence (CellTiter-Glo), 18 h; max response: stronger effect = lower value. Put shortly:
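After 18 h compound exposure at 37 C, parental HEK293 cells (2,000/well) are lysed with CellTiter-Glo and luminescence is read following 30 min at room temperature.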

The nature of experiment [18]: qHTS assay for cell viability of the p53RE-bla HCT-116 cell line (AID 743292). Further: on the % scale 0 is the no-effect control and ±100 the full control effect; nearly all actives have a fitted effect of over 55% in size. Put shortly:
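ATP-based luminescence, 16 h compound exposure at 37 C, p53RE-bla HCT-116 cells at 4,000/well.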

In a further experiment the test system is KB-3-1. In words: Cytotoxic Profiling of Annotated Libraries Using Quantitative High-Throughput Screening (AID 1296008). Further: on the % scale 0 is the no-effect control and ±100 the full control effect; nearly all actives have a fitted effect of over 60% in size. The note with it: Five cell lines viability, CellTiter-Glo ATP luminescence, 48-72 h; max response: stronger effect = lower value. Put shortly: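 Cytotoxicity was measured as CellTiter-Glo ATP luminescence, read after 10 min at room temperature. Compound treatment of the cells lasted 48 or 72 hr at 37 degrees Celsius in a qHTS format.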

The subject of the next experiment is astro. Nature of the experiment: Drug repurposing screens with cells derived from glioblastoma tumor samples (AID 1345199). Further: on the % scale 0 is the no-effect control and ±100 the full control effect; nearly all actives have a fitted effect of over 40% in size. The settings on record: viability, ATP luminescence, 48 h; series mostly up to 45.9 µM. The method, boiled down:
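Primary testing used CD133+ neurospheres from four GBM patients, seven concentrations, 48 h exposure and ATP-based viability; confirmation added three slower-growing patient lines.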

For experiment [19], the target named is Nuclear receptor subfamily 1 group I member 2 (Rattus norvegicus) (UniProt Q9R1A7). In words: qHTS assay for small molecule activators of the rat pregnane X receptor (rPXR) signaling pathway (AID 651751; call rule not given here; further: 0% is about no effect). The settings on record: rPXR reporter cells, luciferase (One-Glo), 24 h.
Chain of Nuclear receptor subfamily 1 group I member 2 (Rattus norvegicus) (Q9R1A7 whole entry, looked up): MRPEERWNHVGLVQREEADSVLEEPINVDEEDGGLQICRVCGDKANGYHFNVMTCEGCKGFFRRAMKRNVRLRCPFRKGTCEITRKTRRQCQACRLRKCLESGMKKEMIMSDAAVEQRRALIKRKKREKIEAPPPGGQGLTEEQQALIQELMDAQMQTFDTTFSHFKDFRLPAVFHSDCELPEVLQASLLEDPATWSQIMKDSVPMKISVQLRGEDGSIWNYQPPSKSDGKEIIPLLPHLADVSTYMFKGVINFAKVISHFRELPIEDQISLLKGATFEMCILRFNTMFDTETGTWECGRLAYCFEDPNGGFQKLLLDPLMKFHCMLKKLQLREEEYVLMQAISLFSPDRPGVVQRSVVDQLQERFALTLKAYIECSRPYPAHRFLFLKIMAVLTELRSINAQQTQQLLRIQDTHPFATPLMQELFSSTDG
Experiment [20] is described as follows: qHTS assay for small molecule activators of the human pregnane X receptor (PXR) signaling pathway (AID 720659; call rule not given here; further: 0% is about no effect).

Chain of Luciferin 4-monooxygenase (Photinus pyralis) (P08659 whole entry, looked up): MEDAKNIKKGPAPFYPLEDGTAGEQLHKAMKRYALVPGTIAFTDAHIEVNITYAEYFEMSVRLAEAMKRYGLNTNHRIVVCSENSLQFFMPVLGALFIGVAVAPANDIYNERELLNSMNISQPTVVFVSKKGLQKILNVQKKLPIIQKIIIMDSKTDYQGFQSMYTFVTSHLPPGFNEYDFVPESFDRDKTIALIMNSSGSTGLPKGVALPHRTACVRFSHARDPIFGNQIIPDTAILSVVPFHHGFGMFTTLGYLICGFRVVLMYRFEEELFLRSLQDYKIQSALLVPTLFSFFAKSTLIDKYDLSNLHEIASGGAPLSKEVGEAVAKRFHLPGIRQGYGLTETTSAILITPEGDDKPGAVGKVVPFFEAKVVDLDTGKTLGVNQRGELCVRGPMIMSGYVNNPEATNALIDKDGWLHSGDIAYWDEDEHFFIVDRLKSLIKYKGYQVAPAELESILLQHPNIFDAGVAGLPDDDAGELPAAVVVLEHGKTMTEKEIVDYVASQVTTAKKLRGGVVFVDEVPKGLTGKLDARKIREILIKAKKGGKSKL
Chain of Retinoic acid receptor RXR-alpha (Homo sapiens) (P19793 whole entry, looked up): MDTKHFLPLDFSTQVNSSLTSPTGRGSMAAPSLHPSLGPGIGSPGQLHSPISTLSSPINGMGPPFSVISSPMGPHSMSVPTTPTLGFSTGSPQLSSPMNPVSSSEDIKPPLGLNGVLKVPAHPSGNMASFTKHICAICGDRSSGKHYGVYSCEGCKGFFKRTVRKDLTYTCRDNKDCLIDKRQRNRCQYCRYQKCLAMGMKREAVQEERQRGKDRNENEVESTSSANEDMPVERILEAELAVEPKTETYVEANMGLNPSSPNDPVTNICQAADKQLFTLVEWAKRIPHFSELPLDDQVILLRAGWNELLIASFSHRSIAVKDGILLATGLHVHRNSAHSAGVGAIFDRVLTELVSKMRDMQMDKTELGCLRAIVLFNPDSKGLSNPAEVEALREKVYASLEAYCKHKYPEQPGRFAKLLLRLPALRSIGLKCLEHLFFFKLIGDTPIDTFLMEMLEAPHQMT
Chain of Tumor necrosis factor (Homo sapiens) (P01375 whole entry, looked up): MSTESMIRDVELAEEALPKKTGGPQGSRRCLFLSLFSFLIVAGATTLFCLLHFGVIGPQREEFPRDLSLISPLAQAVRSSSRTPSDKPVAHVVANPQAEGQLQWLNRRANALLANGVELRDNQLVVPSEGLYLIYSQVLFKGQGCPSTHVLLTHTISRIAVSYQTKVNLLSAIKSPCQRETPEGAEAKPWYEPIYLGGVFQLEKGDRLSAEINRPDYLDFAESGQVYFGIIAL
Chain of Peroxisome proliferator-activated receptor alpha (Homo sapiens) (Q07869 whole entry, looked up): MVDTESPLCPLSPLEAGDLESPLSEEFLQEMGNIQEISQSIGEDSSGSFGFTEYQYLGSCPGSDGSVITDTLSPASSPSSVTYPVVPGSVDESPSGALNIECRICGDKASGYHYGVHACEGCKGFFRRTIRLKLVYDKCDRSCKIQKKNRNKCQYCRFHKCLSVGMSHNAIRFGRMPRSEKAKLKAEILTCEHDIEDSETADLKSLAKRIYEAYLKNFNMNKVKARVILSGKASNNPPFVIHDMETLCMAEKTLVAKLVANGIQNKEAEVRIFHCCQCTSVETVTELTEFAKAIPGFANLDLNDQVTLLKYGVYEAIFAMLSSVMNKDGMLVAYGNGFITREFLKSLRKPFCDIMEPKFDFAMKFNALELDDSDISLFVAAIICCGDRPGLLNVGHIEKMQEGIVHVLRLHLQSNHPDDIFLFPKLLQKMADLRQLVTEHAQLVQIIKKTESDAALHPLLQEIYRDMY
Chain of Thyroid hormone receptor beta (Homo sapiens) (P10828 whole entry, looked up): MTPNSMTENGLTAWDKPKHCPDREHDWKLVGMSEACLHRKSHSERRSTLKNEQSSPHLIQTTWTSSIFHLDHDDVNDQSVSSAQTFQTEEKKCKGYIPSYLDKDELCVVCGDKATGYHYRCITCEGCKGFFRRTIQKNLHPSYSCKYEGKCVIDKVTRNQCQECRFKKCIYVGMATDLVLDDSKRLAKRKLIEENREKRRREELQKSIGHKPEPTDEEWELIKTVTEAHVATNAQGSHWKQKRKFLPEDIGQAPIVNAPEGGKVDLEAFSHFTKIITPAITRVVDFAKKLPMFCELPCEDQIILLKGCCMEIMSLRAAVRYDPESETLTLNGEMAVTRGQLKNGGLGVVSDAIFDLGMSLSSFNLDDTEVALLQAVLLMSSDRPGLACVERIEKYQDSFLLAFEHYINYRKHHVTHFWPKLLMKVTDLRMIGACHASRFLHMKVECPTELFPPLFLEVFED
Chain of Voltage-gated inwardly rectifying potassium channel KCNH2 (Homo sapiens) (Q12809 whole entry, looked up): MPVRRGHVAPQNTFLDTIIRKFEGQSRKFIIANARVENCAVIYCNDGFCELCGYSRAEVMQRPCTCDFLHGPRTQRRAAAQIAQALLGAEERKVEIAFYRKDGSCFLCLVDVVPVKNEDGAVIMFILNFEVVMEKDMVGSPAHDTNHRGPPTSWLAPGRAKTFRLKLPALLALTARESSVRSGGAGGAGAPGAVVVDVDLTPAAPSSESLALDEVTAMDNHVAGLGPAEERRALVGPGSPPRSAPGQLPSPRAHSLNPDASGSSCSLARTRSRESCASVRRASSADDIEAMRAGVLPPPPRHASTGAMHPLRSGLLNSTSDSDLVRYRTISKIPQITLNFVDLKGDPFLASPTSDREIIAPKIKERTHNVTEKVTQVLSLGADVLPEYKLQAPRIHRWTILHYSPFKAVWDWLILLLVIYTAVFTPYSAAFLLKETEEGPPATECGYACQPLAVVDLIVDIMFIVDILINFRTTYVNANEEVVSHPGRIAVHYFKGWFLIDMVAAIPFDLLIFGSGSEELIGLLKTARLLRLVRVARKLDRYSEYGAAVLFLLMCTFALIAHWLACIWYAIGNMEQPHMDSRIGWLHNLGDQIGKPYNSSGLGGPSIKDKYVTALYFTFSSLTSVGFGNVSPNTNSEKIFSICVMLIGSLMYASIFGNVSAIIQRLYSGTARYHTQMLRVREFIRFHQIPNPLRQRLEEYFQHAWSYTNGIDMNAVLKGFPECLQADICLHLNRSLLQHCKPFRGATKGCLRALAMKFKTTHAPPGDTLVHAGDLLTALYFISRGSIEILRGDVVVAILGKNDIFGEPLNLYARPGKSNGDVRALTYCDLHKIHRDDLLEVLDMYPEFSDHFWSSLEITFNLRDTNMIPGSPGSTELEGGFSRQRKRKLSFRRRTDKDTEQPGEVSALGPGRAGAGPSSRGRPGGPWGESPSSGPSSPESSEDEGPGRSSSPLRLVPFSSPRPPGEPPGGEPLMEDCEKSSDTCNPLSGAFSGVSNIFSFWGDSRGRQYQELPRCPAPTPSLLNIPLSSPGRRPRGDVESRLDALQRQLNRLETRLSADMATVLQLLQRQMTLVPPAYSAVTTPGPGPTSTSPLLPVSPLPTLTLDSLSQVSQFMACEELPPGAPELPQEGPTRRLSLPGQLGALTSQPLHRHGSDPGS

Take `O=Cc1ccccc1`: the max response is -3.83% in experiment [1]; 10.9% (inactive) in experiment [2]; -3.46% (inactive) in [11]; -5.51% (inactive) in experiment [15]; -4.29% (inactive) in experiment [16]; -12% (inactive) in experiment [17]. Besides, the max response is -11.1% (inactive) and 0.83% (inactive) in the experiment on KB-3-1; 2.23% (inactive) in [19]. Besides, the activity change % (negative = inhibition) in [3] was 12% (inactive). The Potency result in [4], in [5], in experiment [6], in experiment [8], in [9] and in experiment [12] was “inactive” throughout. In addition, the Potency result (in experiment [13]; in the experiment on astro) was “inactive” throughout. The activation in experiment [7] is -1.08% (inactive). The call in [10], in experiment [14], in experiment [18] and in experiment [20] was inactive.
